# Experimental data as given in article PMC5540273 (PLoS ONE, 2017).
# Columns and labels:
# Conditions in all cases: concentration: 1 μM, replicates: in singlicate; n = 1
# PDGFRB = tested on: PDGFRB
# PDPK1 = tested on: PDPK1
# PFTAIRE2 = tested on: PFTAIRE2
# PFTK1 = tested on: T1, PFTK1
# T1 construct: gene CDK14
# PHKG1 = tested on: PHKG1
# PHKG2 = tested on: PHKG2
# PIK3C2B = tested on: PIK3C2B
# PIK3C2G = tested on: PIK3C2G
# PIK3CA = tested on: PIK3CA
# PIK3CB = tested on: PIK3CB
# PIK3CD = tested on: PIK3CD
# PIK3CG = tested on: PIK3CG
# PIK4CB = tested on: T2, PIK4CB
# T2 construct: gene PI4KB
# PIKFYVE = tested on: PIKFYVE
# PIM1 = tested on: PIM1
# PIM2 = tested on: PIM2
# PIM3 = tested on: PIM3
# PIP5K1A = tested on: PIP5K1A
# PIP5K1C = tested on: PIP5K1C
# PIP5K2B = tested on: PIP5K2B
# 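Note: KINOMEscan kinase panel screen.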
SMILES,%Inh (PDGFRB),%Inh (PDPK1),%Inh (PFTAIRE2),%Inh (PFTK1),%Inh (PHKG1),%Inh (PHKG2),%Inh (PIK3C2B),%Inh (PIK3C2G),%Inh (PIK3CA),%Inh (PIK3CB),%Inh (PIK3CD),%Inh (PIK3CG),%Inh (PIK4CB),%Inh (PIKFYVE),%Inh (PIM1),%Inh (PIM2),%Inh (PIM3),%Inh (PIP5K1A),%Inh (PIP5K1C),%Inh (PIP5K2B)
Cn1ccc2ncnc(Oc3ccc(NC(=O)Nc4cccnc4)c(Cl)c3)c21,99.7%,0%,10%,0%,15%,0%,6%,19%,4%,3%,8%,7%,0%,0%,1%,0%,0%,0%,1%,35%
C[C@@H]1CCN(C(=O)CO)C[C@@H]1N(C)c1ncnc2[nH]ccc12,14%,0%,0%,0%,4%,0%,0%,3%,0%,0%,5%,0%,0%,48%,0%,0%,0%,16%,0%,0%
COc1cc2c(Nc3cccc(NC(=O)c4ccccc4)c3)ncnc2cc1OCCCN1CCOCC1 [GSK223810],85%,100%,16%,0%,5%,12%,0%,0%,0%,0%,0%,0%,0%,0%,0%,0%,5%,0%,26%,2%
COC(=O)c1cccc(NC(=O)NCCNc2ccnc(Nc3ccc(F)cc3)n2)c1 [GSK1379883],51%,5%,9%,18%,0%,0%,4%,0%,9%,0%,0%,8%,0%,1%,0%,0%,0%,34%,56%,5%
COc1ccc(Nc2nccc(N3CCC(NC(=O)c4cccc(NC(C)=O)c4)C3)n2)cc1 (stereo not drawn) [GSK1379732],20%,10%,17%,36%,0%,1%,0%,0%,0%,9%,0%,0%,0%,0%,0%,0%,0%,49%,70%,12%
O=C(Nc1n[nH]c2nc(-c3ccco3)c(Br)cc12)c1ccc(CN2CCCC2)cc1.O=C(O)[C@H](O)[C@@H](O)C(=O)O [SB-742352],99.7%,0%,5%,0%,0%,0%,0%,0%,0%,0%,0%,5%,40%,0%,0%,0%,0%,0%,0%,0%
CCCc1ccc(S(=O)(=O)NC2CCN(c3ccnc(Nc4ccc(OC)cc4)n3)C2)cc1 (stereo not drawn) [GSK1379737],51%,0%,5%,0%,0%,0%,0%,0%,0%,0%,0%,0%,0%,0%,0%,0%,0%,52%,56%,22%
CS(=O)(=O)CCNCc1nc(-c2ccc3ncnc(Nc4ccc(OCc5cccc(F)c5)c(Cl)c4)c3c2)cs1.Cl [GW583340],12%,0%,12%,16%,0%,0%,37%,0%,0%,0%,29%,0%,26%,0%,20%,0%,8%,1%,38%,0%
Clc1cc(Nc2ncnc3cc[nH]c23)ccc1OCc1ccccn1,38%,0%,5%,10%,0%,0%,15%,43%,8%,15%,25%,4%,34%,0%,5%,10%,22%,30%,0%,0%
Clc1cccc(-c2nc(Nc3ccncc3)c3ccccc3n2)c1 [GW873004],12%,4%,0%,0%,0%,0%,0%,0%,0%,0%,0%,0%,0%,61%,4%,11%,0%,22%,33%,0%
CN1CCC(n2cnc(-c3ccc(F)cc3)c2-c2ccnc(NC3CCNCC3)n2)CC1 [SB-229482],29%,0%,17%,0%,0%,16%,0%,0%,0%,37%,0%,34%,31%,40%,1%,0%,2%,0%,0%,0%
COc1ccc(-c2oc3ncnc(N)c3c2-c2ccc(OC)cc2)cc1 [SB-589132],41%,0%,17%,0%,0%,0%,0%,10%,0%,0%,4%,10%,10%,23%,0%,0%,0%,48%,54%,11%
Cc1ccc(NC(=O)c2cccc(C#N)c2)cc1-c1ccc(C(=O)Nc2ccncc2)cc1 [GSK1398463],100%,17%,13%,27%,2%,0%,5%,4%,6%,0%,1%,0%,11%,0%,9%,0%,0%,0%,38%,23%
CN1c2ccc(-c3ccc(C(=O)NCCO)cc3)cc2-c2[nH]ncc2S1(=O)=O,11%,17%,0%,0%,0%,41%,0%,8%,0%,0%,10%,0%,0%,0%,10%,5%,24%,0%,41%,0%
O=C(Nc1ccccc1)Nc1ccc(Oc2ccc3nccn3n2)cc1,99%,0%,0%,0%,0%,5%,0%,0%,0%,0%,0%,0%,0%,5%,0%,6%,0%,4%,25%,7%
O=C(NCCCN1CCCC1=O)c1cnc(NCc2cc(Cl)ccc2Cl)nc1NC1CCNCC1,0%,7%,0%,7%,0%,1%,0%,0%,0%,0%,0%,7%,0%,30%,0%,0%,4%,0%,12%,0%
C[C@H]1CC[C@@H](C(=O)Nc2ccccc2)CN1c1cc(-c2ccc3c(N)n[nH]c3c2)nc(N)n1 [GSK2283293],11%,25%,15%,11%,0%,0%,0%,0%,0%,0%,0%,0%,0%,0%,13%,0%,0%,0%,19%,24%
Cl.Fc1ccccc1COc1ccc(Nc2ncnc3ccc(-c4nnc(C(F)(F)F)o4)cc23)cc1Cl [GW424170],20%,0%,6%,0%,0%,7%,0%,0%,0%,0%,0%,0%,0%,0%,0%,0%,0%,66%,36%,7%
COc1ccc(Nc2nccc(N3CCC(NC(=O)Nc4ccc5c(c4)OCO5)C3)n2)cc1 (stereo not drawn) [GSK1379745],24%,27%,11%,7%,0%,9%,9%,0%,0%,0%,5%,0%,14%,14%,9%,0%,0%,11%,51%,40%
O=C(Nc1ccccc1F)NC1CCN(c2ccnc(Nc3ccc(F)cc3)n2)C1 (stereo not drawn) [GSK1379722],8%,14%,7%,14%,13%,0%,0%,0%,0%,0%,0%,0%,100%,0%,0%,0%,0%,0%,45%,14%
Fc1cccc(COc2ccc(Nc3ncnc4nn5ccccc5c34)cc2Cl)c1 [GW689066],13%,0%,4%,0%,2%,0%,0%,0%,0%,41%,0%,0%,0%,0%,0%,0%,0%,40%,43%,7%
